In the library only some 2.9% were active in any assay of this set; here they are far more common.
Smad3 FoxH1 inh – blocks human Smad3 binding to FoxH1 peptide; TR-FRET Smad3/Dy647-FoxH1 peptide binding, europium anti-His; inhibition, % at 25 µM; 0.29% of 88,000 active; AID 630;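 active means compounds that reduce the energy-transfer binding signal between the protein and its labelled peptide by more than half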;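 further: 0% = Smad3 plus labelled peptide maximal FRET and 100% = peptide-only background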
ERa coact pot – enhances coactivator binding to human estrogen receptor alpha | 1.3% of 86,000 active | coactivator binding (% of control), % at 25.6 µM | P03372 | TR-FRET ERalpha-LBD/SRC-Cy5 coactivator binding, 2 h; 100 = basal binding, no effect; in the data active means activity above about 200%;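 further: binding measured in presence of low estradiol as agonist stimulus; 0% = peptide alone without receptor and 100% = receptor with peptide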
Target sequence (P03372 whole entry, looked up, the tested form may be a part): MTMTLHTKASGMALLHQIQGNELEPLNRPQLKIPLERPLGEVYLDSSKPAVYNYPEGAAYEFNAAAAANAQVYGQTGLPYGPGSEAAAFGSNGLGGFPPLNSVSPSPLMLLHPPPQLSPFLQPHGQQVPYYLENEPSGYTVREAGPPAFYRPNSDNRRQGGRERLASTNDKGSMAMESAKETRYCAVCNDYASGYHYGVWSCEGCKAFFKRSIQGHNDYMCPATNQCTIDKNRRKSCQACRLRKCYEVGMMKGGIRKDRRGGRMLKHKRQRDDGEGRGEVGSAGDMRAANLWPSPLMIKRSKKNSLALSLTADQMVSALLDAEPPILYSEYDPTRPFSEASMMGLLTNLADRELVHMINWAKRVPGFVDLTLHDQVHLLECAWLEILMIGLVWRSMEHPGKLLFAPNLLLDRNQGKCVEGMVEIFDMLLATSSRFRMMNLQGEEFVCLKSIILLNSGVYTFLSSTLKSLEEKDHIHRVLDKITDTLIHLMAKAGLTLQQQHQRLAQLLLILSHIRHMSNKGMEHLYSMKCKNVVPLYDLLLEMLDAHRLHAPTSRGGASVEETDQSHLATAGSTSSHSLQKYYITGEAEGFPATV
ERb SRC1 inh – blocks coactivator binding to human estrogen receptor beta; inhibition, % at 25.6 µM; TR-FRET ER-beta LBD / SRC1-Cy5 peptide binding; receptor agonist-loaded with 1 µM estradiol; AID 633; 1.3% of 86,000 active;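 active means compounds whose percent inhibition of the receptor-coactivator binding signal exceeds about 50% in the single-dose screen, limit read from the data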;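 further: 0% = receptor plus peptide wells without compound and 100% = peptide-only wells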
ERa coact inh – ER-alpha (human) coactivator binding inhibition | P03372 | AID 629 | TR-FRET ER-alpha LBD / SRC-1 peptide, estradiol-bound | inhibition, % at 25.6 µM | 1.7% of 86,000 active; in the data active means inhibition above about 50%;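 further: 0% = receptor plus peptide control and 100% = peptide only without receptor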
MRP1 act – activates MRP-1; 0.61% of 140,000 active; H69AR cells + doxorubicin, viability rescue, CellTiter-Glo; viability increase, % at 10 µM;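 active means viability gain under doxorubicin at or above a set limit, the compound median plus 3 SD, cut at about 4.7% in these data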;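 further: MRP-1 overexpressing cells given doxorubicin 25 µM after compound pretreatment; 18-22 h compound pretreatment then 72 h with doxorubicin before readout; 0% = doxorubicin-only wells and 100% = vehicle-treated cells without doxorubicin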
MRP resist rev – MRP-mediated drug resistance reversal. H69AR cells + 2 uM doxorubicin, CellTiter-Glo, 72 h. differential viability (reversal), % at 10 µM. 0.04% of 85,000 active;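 active means viability drop by adding the cancer drug above about 55%, with treated viability meeting a 40% cutoff, limit read from the data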;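 further: viability without doxorubicin minus viability with 2 µM doxorubicin for each compound; larger differential means the compound sensitizes cells more to doxorubicin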
* marks the source's active call; other numbers are inactive results; . = not tested or not shown; [ ] = remark or other dose.

SMILES	Smad3 FoxH1 inh	ERa coact pot	ERb SRC1 inh	ERa coact inh	MRP1 act	MRP resist rev
C/C(=N\NC(=O)c1ccccc1C)c1cccc([N+](=O)[O-])c1	.	.	.	.	0	.
O=C(O)[C@@H]1[C@H](C(=O)NCc2ccncc2)[C@@H]2C=C[C@H]1O2	3	.	.	.	.	.
Cc1oc2nc(SCC(=O)NCCCO)nc(N)c2c1C	-4	101	64*	-8	-1	-2
O=C(CSc1n[nH]c(-c2ccc(S(=O)(=O)N3CCCCC3)cc2)n1)Nc1nccs1	0	136	21	50*	-4	-19
Cc1cccc(OCC(=O)Nc2ccc(N3CCCC3)cc2)c1C	-3	6	59*[fluorescence artefact?]	95*[fluorescence artefact?]	-4	11
CC(C)(Oc1ccc(-c2ccco2)cc1)C(=O)O	8	99	4	1	-2	-6
O=C(Nc1ccccc1Br)c1ccccc1-c1ccccc1	.	.	.	.	-4	.
Cc1onc(-c2ccccc2Cl)c1C(=O)Nc1sc2c(c1C(N)=O)CCC(C)C2 (centres undefined)	7	128	-5	-34	4.8*	11
COc1ccc(OC)c(NC2c3ncccc3C(=O)N2Cc2ccco2)c1 (centres undefined)	6	53	13	-4	-1	9
O=C(O)CSCCc1ccccc1	-16	.	.	.	.	.
N=C1[C@H](O)[C@]2(I)c3ccccc3N3C(=N)[C@H](O)[C@@H]4c5ccccc5N1[C@@H]4[C@@H]32	57*	.	.	.	.	.
COc1ccc2c(COC(=O)c3n[nH]c4ccccc34)cc(=O)oc2c1	.	.	.	.	-1	.
COc1ccc(NS(=O)(=O)c2ccc3oc(SC4CCOC4=O)nc3c2)cc1 (centres undefined)	-22	85	-3	0	7.4*	11
Cc1noc(NC(=O)Nc2ccccc2F)c1C#N	6	.	.	.	.	.
CCn1c(CCCNC(=O)c2ccc(F)cc2)nc2ccccc21	-1	270*	7	-5	-1	1
CCN(CC)S(=O)(=O)c1ccc(Nc2nc3ccccc3n3nnnc23)cc1	-4	78	37	85*[fluorescence artefact?]	-3	8
CC1CCCN(C(=O)COC(=O)c2n[nH]c3ccccc23)C1 (centres undefined)	4	114	-7	57*	-3	12
Brc1ccc(Nc2nc3ccccc3n3nnnc23)cc1	8	113	-20	0	-3	1
CCCCn1c(SCC(=O)Nc2cc(NC(=O)c3ccco3)ccc2C)nc2ccccc2c1=O	-12	122	58*[fluorescence artefact?]	75*[fluorescence artefact?]	-1	5
Cc1cc(C(=O)CN2C(=O)NC(Cc3c[nH]c4ccccc34)C2=O)c(C)n1C (centres undefined)	-2	96	94*[fluorescence artefact?]	-8	-2	-6
CCN1C(=O)c2ccc(C(=O)Nc3nccs3)cc2C1=O	7	109	-2	11	-1	-3
Cn1ncc2c(Nc3ccc4ccccc4c3)ncnc21	13	112	0	2	-5	2
COc1cccc(C2C(C(=O)c3sc(C)nc3C)=C(O)C(=O)N2CCN2CCOCC2)c1OC (centres undefined)	3	99	-2	5	0	-11
CN(Cc1ccccc1)C(=O)c1ccc([N+](=O)[O-])o1	.	.	.	.	-5	.
CCc1nnc(NC(=O)CSc2nnc3scc(-c4ccc(C)cc4)n23)s1	-1	106	3	1	.	7
SMILES	Smad3 FoxH1 inh	ERa coact pot	ERb SRC1 inh	ERa coact inh	MRP1 act	MRP resist rev
COc1ccc(C2CC(c3ccccc3)=NN2C(=O)COC(=O)c2cccnc2Cl)cc1 (centres undefined)	.	.	.	.	5.4*	.
CCC(=O)N1N=C2CC(C)(C)OCC2C1c1ccccc1 (centres undefined)	.	.	.	.	-1	.
COc1ccc(Cc2nnc(SCC(=O)c3ccc(OC)cc3)o2)cc1	3	112	-11	-7	0	.
O=C(O)CC1Sc2ccccc2NC1=O (centres undefined)	6	75	15	-38	-2	-7
COC(=O)C(CCCCNC(=O)OCc1ccccc1)NC(=O)CN (centres undefined)	6	114	-11	91*[fluorescence artefact?]	-2	10
Cc1cc(Nc2ccccc2)n(CCO)n1	-1	101	-3	-9	0	16
COc1cc(NC(=O)c2cccs2)c(C(=O)OCC(=O)c2cc(C)n(-c3ccccc3)c2C)cc1OC	.	.	.	.	0	.
O=C1c2cccc3cccc(c23)C(=O)N1c1ccncc1	-15	104	6	-24	5.7*	-11
O=C(CSc1nc2scc(-c3ccco3)c2c(=O)n1-c1ccccc1)NCC1CCCO1 (centres undefined)	-2	143	55*	62*	-3	4

Screens deposited in PubChem BioAssay by several laboratories.
